This is an account of results in PubChem BioAssay (EPA / NIEHS).

The target in experiment [1] is Estrogen receptor beta (Homo sapiens) (UniProt Q92731). The experiment in a line: OT_ER_ERbERb_1440: Odyssey Thera (OT) 24-hour HEK293T Protein-Complementation Assay for Estrogen Receptor-beta/-beta Homodimer (AID 2283380).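 Note: scored as signal increase over DMSO baseline for both agonists and antagonists.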 In a few lines:
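HEK293T cells stably expressing ER beta LBD (aa 310-547) homodimer fragment-complementation reporter, dosed 24 h. Cells formaldehyde-fixed, Draq5-stained; gain in nuclear (agonist) or nuclear plus cytoplasmic (antagonist) fluorescence versus DMSO read by laser scanning cytometry.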

Experiment [2] deals with Retinoic acid receptor RXR-alpha (Homo sapiens) (UniProt P19793). The experiment in a line: OT_NURR1_NURR1RXRa_0480: Odyssey Thera (OT) 8-hour HEK293T Protein Complementation Assay for Nurr1/retinoid X receptor (RXR) (AID 2283385). The gist of the method:
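Read-out: fluorescence from protein-fragment complementation between Nurr1 and RXRα in human HEK293T cells, 8 h after dosing. DMSO served as negative control; increased signal counted as activity.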

The target of experiment [3] is Peroxisome proliferator-activated receptor gamma (Homo sapiens) (UniProt P37231). The experiment in a line: OT_PPARg_PPARgSRC1_0480: Odyssey Thera (OT) 8-hour Protein-Complementation Assay for Peroxisome Proliferator-activated Receptor Gamma / SRC-1 Co-activator (AID 2283387). In a few lines:
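Protein-fragment complementation in HEK293T: Venus YFP halves (residues 1-158, 159-239, mutated to IFP1/IFP2) fused to PPARg/SRC-1. 8 h exposure; N/C ratio at 488 nm; DMSO negative control.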

The target is the same in experiment [4]. The experiment in a line: OT_PPARg_PPARgSRC1_1440: Odyssey Thera (OT) 24-hour Protein-Complementation Assay for Peroxisome Proliferator-activated Receptor Gamma/ SRC-1 Co-activator (AID 2283388). The gist of the method: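 HEK293T transiently transfected with PPARg/SRC-1 split-Venus YFP fusions 48 h before dosing, then treated 24 h at 37C. Fixed cells imaged; nuclear/cytoplasmic 488 nm fluorescence ratio, gain of signal versus DMSO.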

Experiment [5] concerns the target Retinoic acid receptor RXR-alpha (Homo sapiens) (UniProt P19793). The experiment in a line: OT_NURR1_NURR1RXRa_1440: Odyssey Thera (OT) 24-hour HEK293T Protein Complementation Assay for Nurr1/retinoid X receptor (RXR) (AID 2283386). The gist of the method: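 Fluorescence PCA read-out; HEK293T; 24 h post-dose; bait/prey fused to reporter fragments; gain-of-signal fit vs DMSO negative control.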

The target in experiment [6] is Estrogen receptor (Homo sapiens) (UniProt P03372). The experiment in a line: OT_ERa_GFPERaERE_0480: Odyssey Thera (OT) 8-hour HeLa Transcription Induction Assay for Estrogen Receptor (AID 2283381; active = hit-call score of the fitted dose curve at least 0.9, where 1 is the maximum; inactive = score below 0.9). The gist of the method:
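GFP-ERE reporter, HeLa, 8 h exposure. Readout: fluorescence microscopy, high-content image analysis. Fit direction positive vs DMSO negative control.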

The target is the same in experiment [7]. The experiment in a line: OT_ERa_GFPERaERE_0120: Odyssey Thera (OT) 2-hour HeLa Transcription Induction Assay for Estrogen Receptor (AID 2283382). In a few lines:
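Fluorescence microscopy read-out: inducible fluorescent protein reporter in HeLa cells, imaged 2 h post-dose. Signal increase over DMSO negative control fitted as single primary endpoint via high content image analysis.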

For experiment [8], the target named is Bile acid receptor (Homo sapiens) (UniProt Q96RI1). The experiment in a line: OT_FXR_FXRSRC1_1440: Odyssey Thera (OT) 24-hour HEK293T Protein-Complementation Assay for Farnesoid X receptor/SRC-1 Co-activator (AID 2283384). The gist of the method: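 Fluorescence readout, 24 h post-dose, HEK293T; FXR and SRC-1 fused to complementary reporter fragments, association reconstitutes signal. Positive-direction fit vs DMSO baseline.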
Chain of Bile acid receptor (Homo sapiens) (Q96RI1 whole entry, looked up, the tested form may be a part): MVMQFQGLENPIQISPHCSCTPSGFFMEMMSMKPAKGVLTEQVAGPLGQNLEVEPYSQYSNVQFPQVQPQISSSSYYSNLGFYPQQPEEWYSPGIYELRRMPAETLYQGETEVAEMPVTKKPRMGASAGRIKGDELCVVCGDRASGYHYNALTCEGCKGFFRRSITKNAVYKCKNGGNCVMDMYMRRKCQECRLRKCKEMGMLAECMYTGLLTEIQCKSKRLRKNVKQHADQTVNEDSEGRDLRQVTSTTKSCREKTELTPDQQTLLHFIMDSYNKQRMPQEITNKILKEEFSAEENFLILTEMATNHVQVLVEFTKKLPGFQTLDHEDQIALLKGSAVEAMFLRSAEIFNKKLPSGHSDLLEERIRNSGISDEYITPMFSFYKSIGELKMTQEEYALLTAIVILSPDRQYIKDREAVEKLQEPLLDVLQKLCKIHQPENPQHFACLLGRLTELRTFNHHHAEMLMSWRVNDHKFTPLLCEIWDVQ

A short description of experiment [9]: CEETOX_H295R_11DCORT: CeeTox H295R High-throughput Steroidogenesis Assay for 11-Deoxycortisol (11DCORT) (AID 2283432; active = hit-call score of the fitted dose curve at least 0.9, where 1 is the maximum; inactive = score below 0.9;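 note: 11-deoxycortisol secreted into the medium measured by LC-MS/MS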). The following applies: actives raise or lower the signal. The gist of the method:
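Adrenal carcinoma line H295R, run per OECD 456 with minor changes, was forskolin-stimulated (10 uM, 48 h) before a 48 h chemical exposure at 0.1% DMSO. Secreted 11-deoxycortisol was quantified by HPLC-MS/MS.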

Experiment [10] is described as follows: CEETOX_H295R_OHPREG: CeeTox H295R High-throughput Steroidogenesis Assay for OH-Pregnenolone (OHPREG) (AID 2283434; active = hit-call score of the fitted dose curve at least 0.9, where 1 is the maximum; inactive = score below 0.9). As to conditions: actives raise or lower the signal. The gist of the method: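 H295R, 10 uM forskolin pre-stim 48 h; test chemical 48 h, 0.1% DMSO final. MTBE extraction, reverse-phase C18 HPLC-ESI+ MS/MS of medium. Gain/loss vs DMSO; viability by MTT in same wells.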

Experiment [11] can be described thus: CEETOX_H295R_OHPROG: CeeTox H295R High-throughput Steroidogenesis Assay for OH-Progesterone (OHPROG) (AID 2283435; active = hit-call score of the fitted dose curve at least 0.9, where 1 is the maximum; inactive = score below 0.9). The following applies: actives raise or lower the signal. The gist of the method: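 HPLC-MS/MS quantification of 17alpha-hydroxyprogesterone secreted by H295R cells after 48 h chemical exposure, following 48 h 10 uM forskolin prestimulation. Gain or loss of signal fitted relative to DMSO. Viability checked by MTT in the same wells.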

A short description of experiment [12]: CEETOX_H295R_CORTIC: CeeTox H295R High-throughput Steroidogenesis Assay for Corticosterone (CORTIC) (AID 2283437; active = hit-call score of the fitted dose curve at least 0.9, where 1 is the maximum; inactive = score below 0.9;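 note: corticosterone secreted into medium quantified by mass spectrometry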). As to conditions: actives raise or lower the signal. In a few lines: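 48 h forskolin (10 uM) prestim, then 48 h chemical exposure, final DMSO 0.1%. Readout: corticosterone in medium by LC-MS/MS after MTBE extraction. Gain/loss fit vs DMSO; MTT viability in same wells.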

The nature of experiment [13]: CEETOX_H295R_CORTISOL: CeeTox H295R High-throughput Steroidogenesis Assay for Cortisol (AID 2283438; active = hit-call score of the fitted dose curve at least 0.9, where 1 is the maximum; inactive = score below 0.9;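 note: cortisol secreted into medium quantified by LC-MS/MS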). As to conditions: actives raise or lower the signal. In a few lines: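 Read-out: cortisol in culture medium by reverse-phase C18 HPLC with ESI-positive tandem MS, after MTBE liquid-liquid extraction. Cells: human adrenal H295R, forskolin-primed (10 uM, 48 h) before 48 h chemical exposure in 0.1% DMSO.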

A short description of experiment [14]: CEETOX_H295R_DOC: CeeTox H295R High-throughput Steroidogenesis Assay for DOC (AID 2283439; active = hit-call score of the fitted dose curve at least 0.9, where 1 is the maximum; inactive = score below 0.9). The following applies: actives raise or lower the signal. The gist of the method: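 Human adrenocortical H295R cells, passages up to 10, received 10 uM forskolin for 48 h before chemical addition. After another 48 h exposure in 0.1% DMSO, secreted DOC was measured by LC-MS/MS, with gain or loss fitted against DMSO controls.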

Experiment [15] is described as follows: CEETOX_H295R_PROG: CeeTox H295R High-throughput Steroidogenesis Assay for Progesterone (PROG) (AID 2283442; active = hit-call score of the fitted dose curve at least 0.9, where 1 is the maximum; inactive = score below 0.9). The following applies: actives raise or lower the signal. The gist of the method:
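H295R adrenal cells prestimulated 48 h with 10 uM forskolin, then exposed 48 h to test chemical in 0.1% DMSO. Progesterone in medium quantified by HPLC-MS/MS after MTBE extraction; viability checked by MTT in same wells.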

Each structure is given as a SMILES string. Results filed as inconclusive are left out. Active and inactive are the calls of the source. Rule for the calls, unless noted: active = hit-call score of the fitted dose curve at least 0.9, where 1 is the maximum; inconclusive = response in the unintended direction; inactive = score below 0.9.

Chain of Peroxisome proliferator-activated receptor gamma (Homo sapiens) (P37231 whole entry, looked up, the tested form may be a part): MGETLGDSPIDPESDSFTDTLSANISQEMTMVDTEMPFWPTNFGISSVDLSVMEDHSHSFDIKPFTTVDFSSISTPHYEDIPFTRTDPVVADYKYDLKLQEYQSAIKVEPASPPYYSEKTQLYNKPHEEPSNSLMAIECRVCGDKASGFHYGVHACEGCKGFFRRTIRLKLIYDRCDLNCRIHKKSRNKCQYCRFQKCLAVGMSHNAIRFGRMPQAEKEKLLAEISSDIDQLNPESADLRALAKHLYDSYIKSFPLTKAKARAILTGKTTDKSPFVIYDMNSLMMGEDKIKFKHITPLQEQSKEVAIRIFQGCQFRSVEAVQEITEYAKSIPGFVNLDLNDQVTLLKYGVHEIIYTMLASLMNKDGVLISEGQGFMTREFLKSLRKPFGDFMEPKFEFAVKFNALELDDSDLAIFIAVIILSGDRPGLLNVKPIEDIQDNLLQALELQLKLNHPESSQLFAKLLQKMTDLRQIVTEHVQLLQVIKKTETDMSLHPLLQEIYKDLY
Chain of Estrogen receptor (Homo sapiens) (P03372 whole entry, looked up): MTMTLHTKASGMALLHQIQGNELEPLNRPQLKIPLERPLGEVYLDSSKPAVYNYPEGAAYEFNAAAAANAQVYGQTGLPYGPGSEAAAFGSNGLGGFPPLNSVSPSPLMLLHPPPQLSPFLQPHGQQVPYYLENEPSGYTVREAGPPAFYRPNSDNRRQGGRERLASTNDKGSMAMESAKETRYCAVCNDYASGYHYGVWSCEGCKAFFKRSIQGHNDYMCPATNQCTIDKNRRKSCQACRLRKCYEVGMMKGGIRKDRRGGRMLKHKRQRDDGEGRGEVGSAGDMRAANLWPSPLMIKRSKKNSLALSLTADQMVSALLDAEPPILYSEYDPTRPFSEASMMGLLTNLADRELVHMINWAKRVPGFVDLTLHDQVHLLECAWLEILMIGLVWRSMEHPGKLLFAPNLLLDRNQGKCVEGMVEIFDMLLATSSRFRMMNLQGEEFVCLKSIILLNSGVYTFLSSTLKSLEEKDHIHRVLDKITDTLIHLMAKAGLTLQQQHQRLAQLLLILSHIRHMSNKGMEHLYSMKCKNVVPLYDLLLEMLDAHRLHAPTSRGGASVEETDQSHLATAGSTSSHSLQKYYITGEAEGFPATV
Chain of Estrogen receptor beta (Homo sapiens) (Q92731 whole entry, looked up, the tested form may be a part): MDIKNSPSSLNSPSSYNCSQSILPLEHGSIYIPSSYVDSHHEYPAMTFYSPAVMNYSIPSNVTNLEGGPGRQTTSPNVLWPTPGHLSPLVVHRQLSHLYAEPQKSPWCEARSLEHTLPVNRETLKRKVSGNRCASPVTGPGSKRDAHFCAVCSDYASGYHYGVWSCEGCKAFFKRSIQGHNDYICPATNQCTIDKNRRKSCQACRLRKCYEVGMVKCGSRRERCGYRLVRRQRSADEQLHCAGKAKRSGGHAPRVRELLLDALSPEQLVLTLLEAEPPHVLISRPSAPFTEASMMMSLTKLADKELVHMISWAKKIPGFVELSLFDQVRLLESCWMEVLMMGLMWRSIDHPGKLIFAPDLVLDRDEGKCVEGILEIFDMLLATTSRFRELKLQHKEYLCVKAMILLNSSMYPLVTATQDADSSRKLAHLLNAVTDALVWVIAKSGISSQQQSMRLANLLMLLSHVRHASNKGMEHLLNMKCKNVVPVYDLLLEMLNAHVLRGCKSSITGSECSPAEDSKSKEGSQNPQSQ
Chain of Retinoic acid receptor RXR-alpha (Homo sapiens) (P19793 whole entry, looked up, the tested form may be a part): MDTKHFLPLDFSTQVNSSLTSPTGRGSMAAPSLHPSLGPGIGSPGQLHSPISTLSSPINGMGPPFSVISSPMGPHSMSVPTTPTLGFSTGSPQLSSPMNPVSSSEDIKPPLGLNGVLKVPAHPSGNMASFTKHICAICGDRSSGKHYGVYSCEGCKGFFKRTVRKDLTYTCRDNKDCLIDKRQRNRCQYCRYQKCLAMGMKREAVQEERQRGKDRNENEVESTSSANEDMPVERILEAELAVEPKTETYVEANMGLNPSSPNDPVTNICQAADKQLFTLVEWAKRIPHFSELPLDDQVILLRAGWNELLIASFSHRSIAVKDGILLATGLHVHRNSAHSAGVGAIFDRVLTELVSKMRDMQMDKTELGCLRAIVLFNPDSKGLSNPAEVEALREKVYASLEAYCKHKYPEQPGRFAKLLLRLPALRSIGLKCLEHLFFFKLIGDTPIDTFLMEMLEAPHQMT

Consider `CCCC/C=C\CCCCCCCCCC=O`, for which the result in [1], in [2], in experiment [3] and in experiment [4] was inactive.

`O=C[C@@H](O)[C@H](O)[C@H](O)CO`: the result in experiment [1], in [2], in [5], in [3] and in experiment [4] was inactive.

As for `CCN(CC)c1ccc2c(-c3ccccc3C(=O)O)c3ccc(=[N+](CC)CC)cc-3oc2c1`, the call in experiment [6] and in experiment [7] was inactive. In addition, the AC50 in experiment [8] is 38.9 µM (active); in experiment [2], 12.7 µM (active); in experiment [5] it was 16.1 µM (active); in [3], 12.2 µM (active); in experiment [4] it was 12 µM (active).

Consider `COc1c(Cl)c(Cl)c(Cl)c(Cl)c1Cl`, for which the call in experiment [1] and in experiment [2] was inactive.

On to `BrC1CCC(Br)C(Br)CCC(Br)C(Br)CCC1Br` (stereo not drawn), for which the compound was classed as inactive in experiment [6], in experiment [7], in [2], in experiment [5], in experiment [3] and in experiment [4]. Moreover, in experiment [8], the AC50 is 17.4 µM (active).

For `CCCCCC(CO)CCC` (stereo not drawn), the compound was called inactive in experiment [1], in [2], in experiment [5], in experiment [3] and in [4].

In the case of `CCCCCCCCC=O`, the compound was called inactive in experiment [6], in [7], in experiment [8], in [2], in [5] and in experiment [3]. In experiment [4], the compound was called inactive.

`OCCN1CCNCC1`: the compound was called inactive in [6], in experiment [7], in [8], in experiment [2], in experiment [5] and in experiment [3]. Further, in experiment [4], the compound was classed as inactive.

As to `OCCOCCOCCOCCO`, the result in experiment [6], in experiment [7], in experiment [2] and in experiment [5] was inactive.

For `C=CCOc1nc(OCC=C)nc(OCC=C)n1`, the AC50 in [1] was 25.5 µM (active); in [9], 25.9 µM (active); in experiment [10], 38.6 µM (active); in experiment [12] it was 31.7 µM (active); in [13], 29.3 µM (active); in experiment [15], 50 µM (active). Besides, the outcome in experiment [2], in experiment [5], in experiment [3], in experiment [4], in [11] and in [14] was inactive.

On to `O=Nc1ccc(Nc2ccccc2)cc1`, for which the outcome in [1], in experiment [3] and in [4] was inactive. Further, the AC50 in experiment [6] was 72.3 µM (active); in [7], 28.2 µM (active); in [2], 0.707 µM (active).

For `CC(=O)C=CC1=C(C)CCCC1(C)C`, the compound was classed as inactive in experiment [6], in experiment [7], in experiment [5], in experiment [3] and in [4]. Moreover, the AC50 in [2] was 50 µM (active).

For `O=C1c2ccccc2C(=O)N1SC1CCCCC1`, in experiment [6], the compound was classed as inactive. The AC50 in experiment [7] was 36.3 µM (active).

Regarding `CCCCCCCCCCCCN`, the figures for the concentration at half-maximal activity (AC50) in experiment [2] and in experiment [5] were 11 µM (active) and 10.6 µM (active), respectively. In addition, the compound was called inactive in [3] and in experiment [4].

Usually AC50 stands for the midpoint of the concentration-response curve, whichever way the signal moves.
